Source: PubChem
In the library only some 0.38% were active in any assay of this set; here they are far more common.
Proteasome disasm: blocks ATP-dependent breakdown of the yeast 26S proteasome; inhibition of disassembly, % (test concentration not listed); anti-FLAG beads, GFP-proteasome disassembly, flow cytometry; actives 0.2% (n = 24,000);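 active = inhibition of disassembly above about 33%, limit read from the data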;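 note: plate controls were ATP control with full disassembly for no effect and ATP-gamma-S intact proteasomes for full effect; higher percent means more bead fluorescence retained so stronger block of disassembly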
S aureus QS inh: S. aureus quorum sensing inhibition | AID 527 | actives 0.3% (n = 24,000) | inhibition, % at 2 µM | S. aureus RN6390 RNAIII-GFP reporter, AIP-induced, flow cytometry 3 h;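 active = share of bacteria positive for the green fluorescent reporter and its mean brightness both inhibited by 50% or more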;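 note: 0% = AIP-stimulated control and 100% = unstimulated bacteria without AIP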
* = called active by the depositor.

SMILES | Proteasome disasm | S aureus QS inh
COc1ccc(OC)c(C2C(C(=O)Nc3cccnc3)=C(C)NC3=C2C(=O)CCC3)c1 (centres undefined) | 2 | 0
CCCn1c(=S)[nH]c2cc(C(=O)N3CCN(c4ccccc4OC)CC3)ccc2c1=O | 0 | 66*
CCc1ccc(NC(=O)c2cc(C)on2)cc1 | 2 | -4
Cc1ccc(NC(=O)c2cc(C)on2)cc1 | 1 | 76*
O=C(Nc1ccc2c(c1)OCO2)C(c1ccccc1)N1CCCCC1 (centres undefined) | -4 | 12
N#Cc1cnc(SCCc2ccccc2)nc1N | 88* | -3
O=C(NC(=O)c1cccc(OC(F)(F)C(F)F)c1)OC1CCS(=O)(=O)C1 (centres undefined) | 6 | -1
CCCCOc1ccc(-c2nnn(CC(=O)Nc3ncc(CC(=O)OCC)s3)n2)cc1 | 0 | -3
CCOc1ccc2nc(NC(=O)C3CCCN(S(=O)(=O)c4c(C)noc4C)C3)sc2c1 (centres undefined) | 1 | 2
COC(=O)C1=C(C)N=c2s/c(=C/c3cccs3)c(=O)n2C1c1cccs1 (centres undefined) | 110* | 4
CCOC(=O)C1=C(C)N=c2s/c(=C\c3cccn3C)c(=O)n2C1c1cccc(OC)c1OC (centres undefined) | 14 | 6
O=C(Nc1ccc2c(c1)OCO2)C1CCN(Cc2cnn(-c3ccccc3)c2-n2cccc2)CC1 | 0 | 1
COc1ccccc1CNC(=O)c1cc2c(=O)n(C)c3ccccc3c2n1C | 0 | 0
CC1CCN(C(C(=O)Nc2ccc3c(c2)OCO3)c2ccccc2)CC1 (centres undefined) | -2 | 15
CCCN1Cc2cccc(C(=O)Nc3ccc(OC)c(OC)c3)c2C1=O | -1 | -3
COc1ccc(N(CC(=O)Nc2cccc(OC)c2)S(=O)(=O)c2c(C)nn(C)c2C)cc1 | 0 | 0
COC(=O)c1ccc(CSc2nc3c(cnn3-c3ccc(F)cc3)c(=O)[nH]2)o1 | 1 | 7
CC1CCCN(C(C(=O)Nc2ccc3c(c2)OCO3)c2ccccc2)C1 (centres undefined) | -4 | 99*
Cc1ccc(C2C3CSCC=C3C(C#N)=C(N)C2(C#N)C#N)cc1 (centres undefined) | 40* | -2
N#Cc1cnc(SCC(=O)c2ccccc2)nc1N | 15 | 0
COC(=O)c1ccc(CSc2nc3c(cnn3-c3ccc(Cl)cc3)c(=O)[nH]2)o1 | 1 | 71*
CC(C)(C)OC(=O)N1CCN(c2ccc(NC(=O)c3cc4ccccc4oc3=O)cc2)CC1 | -2 | -1
CCCN1Cc2cccc(C(=O)Nc3ccc(CN4CCCC4)cc3)c2C1=O | 102* | -9
Cc1ccc2nc(NC(=O)Cn3cc4c(n3)CCCCC4)sc2c1 | 2 | 2
CCOC(=O)N1CCN(C(=O)c2ccc3c(=O)n(Cc4ccccc4)c(=S)[nH]c3c2)CC1 | 0 | -2
